The nature of test [1]: BmaI1 acyl-homoserine lactone synthase inhibition – biochemical, fluorescence intensity, with counterscreen (AID 720554). The conditions noted are these: BmaI1 enzyme assay, measured here: counterscreen fluorescence % control, concentration not given here. For orientation: The purpose of a counterscreen is to sort out artefacts and off-target activity.
The subject of test [2] is acyl-homoserine lactone synthase BmaI1 (Burkholderia mallei ATCC 23344). Described as above. The conditions noted are these: BmaI1 enzyme assay, stronger effect = higher value, concentration not given here.

Molecules are shown by their SMILES. The whole screen tested about 12,000 compounds, of which about 45 (0.4%) were called active. No stated cut-off is given here; in the data, active means inhibition mostly above about 83% (no sharp cut-off); inactive means mostly below about 52%. What follows is part of a selection rich in actives, with near analogues and random picks from the rest.

These results are taken from PubChem BioAssay AID720554 (ICCB-Longwood Screening Facility, Harvard Medical School, 2013).

Take `COP1(=S)/C(=C2/N(C)c3ccccc3C2(C)C)C=NN1C` (stereo not drawn): the inhibition (as a rule, the change of the read-out against control, counted positive when it falls) was 6% in test [1] and 88% (active) in test [2].

In the case of `COc1ccc(N(C)S(=O)(=O)c2cccc(C(=O)Nc3ccc(N4CCN(C)CC4)cc3C)c2)cc1`, the inhibition in test [1] is 11.5%; in test [2], 9% (inactive).

Turning to `Cn1cccc1C(=O)Nc1ccc2c(c1)nc1n2CCCCC1`, the inhibition in test [1] was 27%; in test [2] it was 18% (inactive).

As to `c1cc2n[nH]nc2cn1`, the inhibition in test [1] was -4%; in test [2] it was 12% (inactive).

On to `COc1cc(OC)c(OC)cc1CNC(=O)CCc1c(C)noc1C`, for which the inhibition in test [1] was 0%; in test [2] it was 11% (inactive).

On to `CN(CC(=O)Nc1ccc(Cl)cc1)C(=O)c1ccc(OC(F)F)cc1`, for which the inhibition was 17% in test [1] and 13% (inactive) in test [2].

On to `CCOC(=O)C1CCN(C(C)C(=O)Nc2ccc(C(C)C)cc2)CC1` (stereo not drawn), for which the results for the inhibition in test [1] and in test [2] were 3% and 9.5% (inactive), respectively.

Regarding `Cc1noc(C)c1COc1ccc(C(=O)OCC(N)=O)cc1`, the figures for the inhibition in test [1] and in test [2] were 3% and 14% (inactive), respectively.

Consider `Oc1cc2c(cc1C(c1ccc(C(F)(F)F)cc1)N1CCN(c3ccccc3)CC1)OCO2` (stereo not drawn), for which the inhibition in test [1] is 5%; in test [2], 5.5% (inactive).

For the compound `Cc1ccc(-c2csc(NC(=O)C3(c4ccccc4)CC3)n2)s1`, the values for the inhibition in test [1] and in test [2] were 20% and 20% (inactive), respectively.

With `Cc1nc2ccc(NC(=O)C3CCCC3)cc2s1`, the figures for the inhibition in test [1] and in test [2] were 12.5% and 14% (inactive), respectively.

On to `COC(=O)c1c(C)[nH]c(=O)[nH]c1=S`, for which the inhibition in test [1] is 1.5%; in test [2], -6.5% (inactive).

With `O=C(c1cc(-c2ccccc2)nn1-c1ccccc1)N(C1CC1)C1CCS(=O)(=O)C1` (stereo not drawn), the inhibition was 2% in test [1] and 7% (inactive) in test [2].

In the case of `N/C(Cc1nc2ccccc2[nH]1)=N\O`, the inhibition in test [1] is 2%; in test [2], 24% (inactive).

As to `CN(C)S(=O)(=O)c1cccc(-c2nnc3n2CCCCC3)c1`, the inhibition in test [1] is -2%; in test [2], -4.5% (inactive).

For `CCCCn1ccnc1C(=O)c1ccc(S(=O)(=O)N2CCCC2)cc1`, the inhibition is 1% in test [1] and 8% (inactive) in test [2].

Take `COc1ccc(C(=O)OCc2ccccc2F)c(OC)c1OC`: the inhibition in test [1] was 12.5%; in test [2], 0% (inactive).

Regarding `O=C(CCSc1ccc(Cl)cc1)Nc1ccccc1`, the inhibition was 17.5% in test [1] and 15% (inactive) in test [2].

Regarding `NS(=O)(=O)c1cc(C(=O)O)cs1`, the inhibition was -4.5% in test [1] and 3% (inactive) in test [2].

As for `O=C(CSc1nc2ccccc2c(=O)n1C1CCCC1)Nc1ccc2c(c1)OCCO2`, the values for the inhibition in test [1] and in test [2] were 6% and 28% (inactive), respectively.

On to `CC1=C/C(=N\NC(=O)COc2ccc(C#N)cc2)CC(C)(C)C1`, for which the inhibition in test [1] is 2%; in test [2] it was 9% (inactive).

For `CCOc1ccc(/C=N/N2C(=O)NC(C)(CC)C2=O)c(O)c1` (stereo not drawn), the values for the inhibition in test [1] and in test [2] were -4.5% and 0.5% (inactive), respectively.

As for `CC(C)(C)Cc1nc2ccccc2[nH]1`, the figures for the inhibition in test [1] and in test [2] were 18% and 20.5% (inactive), respectively.

On to `Oc1c(C(c2cccnc2)N2CCCCC2)ccc2cccnc12` (stereo not drawn), for which the inhibition is -53.5% in test [1] and -20.5% (inactive) in test [2].

As to `Cc1nnc(SC(C)C(N)=O)n1Cc1ccccc1` (stereo not drawn), the inhibition is -2% in test [1] and 9.5% (inactive) in test [2].

As for `CC1=C(C(=O)O)N2C(=O)[C@@H](NC(=O)[C@H](N)c3ccccc3)[C@H]2SC1`, the inhibition in test [1] is 7.5%; in test [2], -7% (inactive).

For `Cn1c(Cc2nnc3n2-c2ccccc2SC3)nc2ccccc21`, the results for the inhibition in test [1] and in test [2] were -1% and 28.5% (inactive), respectively.

As for `O=C(OCC1CCCCC1)c1n[nH]c2ccccc12`, the inhibition in test [1] was 12.5%; in test [2], 30.5% (inactive).

For `CN=c1scc(-c2ccccc2)n1/N=C/c1ccsc1`, the results for the inhibition in test [1] and in test [2] were -7% and 6% (inactive), respectively.

For `COc1cccc(-n2c(SC3CCOC3=O)nc3ccccc3c2=O)c1` (stereo not drawn), the inhibition in test [1] was 13.5%; in test [2], 14.5% (inactive).

As for `S=c1[nH]cc2ccccn12`, the values for the inhibition in test [1] and in test [2] were 5.5% and 96.5% (active), respectively.

On to `Cc1cc(=O)[nH]c(NNC(=S)Nc2ccc(S(=O)(=O)N3CCOCC3)cc2)n1`, for which the inhibition in test [1] is 10%; in test [2] it was 72% (inactive).

With `FC(F)Oc1ccc(NC(=S)NNc2ccc(Cl)nn2)cc1`, the figures for the inhibition in test [1] and in test [2] were 28% and 104% (active), respectively.

Turning to `CNC(C)c1ccccc1` (stereo not drawn), the inhibition in test [1] is -4.5%; in test [2], -1.5% (inactive).

Turning to `COC(=O)C(C)Sc1ncnc2sc(C)c(C)c12` (stereo not drawn), the inhibition was 7% in test [1] and 13% (inactive) in test [2].

For the compound `CCN(CC)S(=O)(=O)c1ccc2c(c1)nc(CCC(=O)N1CCN(c3ccccc3)CC1)n2CC`, the inhibition in test [1] is 10.5%; in test [2], 17% (inactive).

On to `Cc1sc2ncnc(N)c2c1C`, for which the inhibition in test [1] was 9.5%; in test [2], 89.5% (active).

As to `S=C(c1ccc(-c2ccccc2)o1)N1CCN(c2ccccc2)CC1`, the values for the inhibition in test [1] and in test [2] were 13.5% and 97.5% (active), respectively.

On to `CC(=O)Nc1cccc(C(=O)Nc2ccc(N3CCCCC3)cc2)c1`, for which the inhibition is 7% in test [1] and 83.5% (active) in test [2].

With `O=C(OC(c1ccccc1)c1ccccc1)c1ccncc1`, the inhibition in test [1] is 14%; in test [2], 14% (inactive).

Regarding `O=C(O)c1sc2sccc2c1Cl`, the inhibition is -1.5% in test [1] and 8.5% (inactive) in test [2].

`c1ccc(NNC2=NCCCCC2)nc1`: the inhibition was 4.5% in test [1] and 85% (active) in test [2].

Consider `N#Cc1ccccc1NC(=O)CN1CCNC(=O)C1`, for which the inhibition in test [1] was 5%; in test [2], 6% (inactive).

For `O=C1NC(c2cccc(O)c2O)Nc2sc3c(c21)CCC3` (stereo not drawn), the results for the inhibition in test [1] and in test [2] were 19% and 83% (active), respectively.
